Assay results: the supplement of paper PMC10981050
Several values for one entry are separate records, joined by “and”; a condition that tells them apart may be missing. Identical values can stand only once. Counter-ions that a name gives are not always drawn.

Assays:
Assay in all cases: cell viability relative to vehicle control; higher = less cytotoxic
Settings in all cases: 10 µM
K562 = tested on: K562
In short: (§1)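 Each screen used CRISPR-edited mutant and wild-type clones from four leukaemia lines. Compounds were acoustically dispensed at a single 10 µM dose, and CellTiter-Glo luminescence was read after 48 h with the supernatant first removed. Viability was analysed in Genedata Screener and given as percent of the on-plate vehicle control.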

MARIMO = tested on: MARIMO
In short: as §1

MOLM14 = tested on: MOLM14
In short: as §1

OCI-AML2 = tested on: OCI-AML2
In short: as §1

Compound | cell viability (K562; SRSF2 genotype: SRSF2 P95H/wt) | cell viability (K562; SRSF2 genotype: SRSF2 wt/wt) [%] | cell viability (MARIMO; SRSF2 genotype: SRSF2 P95H/wt) [%] | cell viability (MARIMO; SRSF2 genotype: SRSF2 wt/wt) [%] | cell viability (MOLM14; SRSF2 genotype: SRSF2 P95H/wt) [%] | cell viability (MOLM14; SRSF2 genotype: SRSF2 wt/wt) [%] | cell viability (OCI-AML2; SRSF2 genotype: P95H/wt) [%] | cell viability (OCI-AML2; SRSF2 genotype: wt/wt) [%]
CCC/N=C1\S/C(=C\c2ccc(OC[C@H](O)CO)c(Cl)c2)C(=O)N1c1ccccc1C | 89.5% and 93.7% | 89.6 | 105 | 98.3 | 94.5 | 93.5 | 108 | 95.2
CC(C)(C)C(=O)N1N=CC[C@H]1c1ccccc1 | 101% and 98.4% | 104 | 107 | 108 | 95.5 | 103 | 97.2 | 103
COc1ccc(-c2oc3c(CC=C(C)C)c(O[C@@H]4O[C@H](CO)[C@@H](O)[C@H](O)[C@H]4O)cc(O)c3c(=O)c2O[C@@H]2O[C@@H](C)[C@H](O)[C@@H](O)[C@H]2O[C@@H]2O[C@@H](C)[C@H](O)[C@@H](O)[C@H]2O)cc1 [Epmedin C] | 104% and 108% | 106 | 100 | 103 | 107 | 105 | 103 | 107
CC(C)OC(=O)C(C(=O)OC(C)C)=C1SC=CS1 [Malotilate] | 92.5% and 94.4% | 93.6 | 76.5 | 83.6 | 89.5 | 99.4 | 85 | 88.8
CC(C)Oc1ccc(C(=O)N[C@H](CNC(=O)CN(C)C)Cc2ccc(-c3cn4cccc([C@H](C)O)c4n3)cc2)cc1Cl | 20.3% and 30.1% | 36.2 | 34.6 | 26.3 | 9.14 | 1.72 | 12.4 | 14.5
CO[C@H]1/C=C/O[C@@]2(C)Oc3c(C)c(O)c4c(O)c(c(/C=N/N5CCN(C)CC5)c(O)c4c3C2=O)NC(=O)/C(C)=C\C=C\[C@H](C)[C@H](O)[C@@H](C)[C@@H](O)[C@@H](C)[C@H](OC(C)=O)[C@@H]1C [Rifampin] | 106% and 97.3% | 93.9 | 99.9 | 116 | 83.1 | 95.7 | 96.4 | 105
Cc1ccnc(NS(=O)(=O)c2ccc(N)cc2)n1 [Sulfamerazine] | 99.9% and 106% | 101 | 105 | 104 | 99.7 | 107 | 107 | 89.9
C=C1C(=O)O[C@H]2[C@H]1CC/C(C)=C/CC[C@@]1(C)O[C@@H]21 [Parthenolide ((-)-Parthenolide)] | 18.9% and 9.99% | 26.7 | 8.78 | 8.07 | 1.59 | 0.67 | 0.71 | 0.34
O=c1[nH]cnc2[nH]ncc12 [Allopurinol Sodium (Aloprim)] | 90.9% and 86.7% | 90.5 | 89.1 | 93.1 | 86.6 | 91 | 90.6 | 95.1
COc1cc([C@@H]2Oc3cc([C@H]4Oc5cc(O)cc(O)c5C(=O)[C@@H]4O)ccc3O[C@H]2CO)ccc1O [Silymarin (Silybin B)] | 106% and 94.4% | 95.6 | 99.6 | 108 | 105 | 102 | 106 | 114
CC1=C(CSC(=S)N2CCCCC2)C(=O)c2ccccc2C1=O [PKM2 inhibitor(compound 3k)] | 3.74% and 0.42% | 8.02 | 0.75 | 0.85 | 0.19 | 0.21 | 0.2 | 1.51
CC[C@H]1OC(=O)[C@H](C)[C@@H](O[C@H]2C[C@@](C)(OC)[C@@H](O)[C@H](C)O2)[C@H](C)[C@@H](O[C@@H]2O[C@H](C)C[C@H](N(C)C)[C@H]2O)[C@](C)(O)C[C@@H](C)C(=O)[C@H](C)[C@H]2OC(=O)O[C@@]21C [Erythromycin Cyclocarbonate] | 101% and 103% | 92.5 | 98.3 | 101 | 104 | 99.5 | 99 | 101
OC[C@H]1O[C@@H](c2ccc(F)c(Cc3cc4ccccc4s3)c2)[C@H](O)[C@@H](O)[C@@H]1O [Ipragliflozin (ASP1941)] | 96.6% and 98.5% | 102 | 95.6 | 95.8 | 101 | 99.4 | 99.1 | 95.1
Cc1ccc(-c2c(-c3nn(C)c4ncnc(N5CC[C@H](N6CCCCC6)C5)c34)cnn2C)cc1 | 92.8% and 98% | 105 | 96.5 | 98.5 | 95.1 | 101 | 103 | 102
CC(C)=CCc1cc2c(cc1O)oc(=O)c1c3ccc(O)cc3oc21 [Psoralidin] | 98.2% and 95.7% | 95.2 | 98 | 106 | 115 | 107 | 98 | 98.9
CC(NC(=O)Cc1cc(F)cc(F)c1)C(=O)NC(C(=O)OC(C)(C)C)c1ccccc1 (stereo not given) | 98.8% and 103% | 106 | 83.2 | 95.7 | 96.8 | 103 | 90 | 102
OCCN(CCO)c1nc(N2CCCCC2)c2nc(N(CCO)CCO)nc(N3CCCCC3)c2n1 [Dipyridamole (Persantine)] | 95.7% and 95.1% | 94.8 | 93.1 | 114 | 111 | 107 | 99.9 | 108
O=c1[nH]c2ccccc2n1CCN1CCN(c2cccc(C(F)(F)F)c2)CC1 [Flibanserin] | 89.2% and 98.9% | 91.8 | 96.9 | 110 | 101 | 102 | 91 | 108
OC[C@H]1O[C@H](OCC2O[C@@H](O)[C@H](O)[C@@H](O)[C@@H]2O)[C@H](O)[C@@H](O)[C@H]1O (stereo not given in full) [Melibiose] | 108% and 104% | 106 | 105 | 110 | 101 | 108 | 98.5 | 103
NS(=O)(=O)Cc1noc2ccccc12 [Zonisamide] | 90.4% and 88.2% | 89.5 | 85 | 98 | 91.8 | 90.3 | 84.7 | 95.2

Compound | cell viability (K562; SRSF2 genotype: SRSF2 P95H/wt) | cell viability (K562; SRSF2 genotype: SRSF2 wt/wt) [%] | cell viability (MARIMO; SRSF2 genotype: SRSF2 P95H/wt) [%] | cell viability (MARIMO; SRSF2 genotype: SRSF2 wt/wt) [%] | cell viability (MOLM14; SRSF2 genotype: SRSF2 P95H/wt) [%] | cell viability (MOLM14; SRSF2 genotype: SRSF2 wt/wt) [%] | cell viability (OCI-AML2; SRSF2 genotype: P95H/wt) [%] | cell viability (OCI-AML2; SRSF2 genotype: wt/wt) [%]
OC[C@H]1O[C@@](CO)(OC[C@@]2(O[C@H]3O[C@H](CO)[C@@H](O)[C@H](O)[C@H]3O)O[C@H](CO)[C@@H](O)[C@@H]2O)[C@@H](O)[C@@H]1O [1-Kestose] | 118% and 105% | 110 | 105 | 99.2 | 99 | 110 | 106 | 112
COc1ccc2c(O[C@@H]3C[C@H]4C(=O)N[C@]5(C(=O)NS(=O)(=O)C6CC6)C[C@H]5/C=C\CCCCN(C)C(=O)[C@@H]4C3)cc(-c3nc(C(C)C)cs3)nc2c1C | 70.6% and 60.2% | 62.9 | 61.6 | 75.3 | 79.1 | 71.6 | 55.2 | 58.8
Cc1noc(NS(=O)(=O)c2ccc(N)cc2)c1C [Sulfisoxazole] | 106% and 97.9% | 107 | 98.5 | 104 | 97.6 | 103 | 98.5 | 104
CCOc1nc2cccc(C(=O)O)c2n1Cc1ccc(-c2ccccc2-c2nnn[nH]2)cc1 [Candesartan (Atacand)] | 91% and 88.3% | 89.3 | 91.7 | 100 | 94.7 | 93.5 | 83.1 | 87.3
N#CC(=Cc1cn(-c2ccccc2)c2ccccc12)C(=O)O | 111% and 90.4% | 93.5 | 86.3 | 94.5 | 89.2 | 97.2 | 91 | 95.4
S=C(N/N=C1/CCCc2cccnc21)N1CCN(c2ccccn2)CC1 | 16.2% and 6.78% | 26.6 | 28 | 25.2 | 22.1 | 13.9 | 22.8 | 30.5
CCC[C@@H]1C[C@@H](C(=O)N[C@@H]([C@H]2O[C@H](SC)[C@H](O)[C@@H](O)[C@H]2O)[C@H](C)Cl)N(C)C1 [Clindamycin HCl] | 91.2% and 108% | 102 | 94.1 | 99.9 | 96.5 | 108 | 83.9 | 85.3
Cc1ccc(NC(=O)c2ccc(CN3CCN(C)CC3)cc2)cc1Nc1nc(-c2cccnc2)cs1 [Masitinib (AB1010)] | 6.35% and 18.8% | 12.1 | 72.5 | 59.7 | 70.3 | 67.8 | 52 | 52.1
CC(=O)N1CCN(c2ccc(OCC3COC(Cn4ccnc4)(c4ccc(Cl)cc4Cl)O3)cc2)CC1 (stereo not given) [Ketoconazole] | 56.2% and 70.5% | 62.4 | 34.9 | 26.1 | 40.9 | 26.2 | 32 | 30.8
O=C(NS(=O)(=O)c1ccc(Br)s1)c1ccc(Cl)cc1Cl | 92.9% and 102% | 103 | 97 | 98.4 | 61.8 | 83.3 | 73.9 | 87.6
O=C(O)c1ccc(CN2CCC(CN[C@@H]3C[C@H]3c3ccccc3)CC2)cc1 | 98.9% and 101% | 95.4 | 92.3 | 91 | 98.7 | 87.2 | 78.3 | 91.6
O=C(O)c1ccc(NC(=O)[C@H](Cc2ccc(O)cc2)NC(=O)c2ccccc2)cc1 [bentiromide] | 103% and 106% | 106 | 112 | 111 | 95.6 | 104 | 110 | 96.2
CC1(C)S[C@@H]2[C@H](NC(=O)[C@H](NC(=O)N3CCN(S(C)(=O)=O)C3=O)c3ccccc3)C(=O)N2[C@H]1C(=O)O [Mezlocillin Sodium] | 100% and 98.1% | 102 | 101 | 112 | 100 | 101 | 97.4 | 112
C=CC(=O)Nc1cc(Nc2nccc(-c3cn(C)c4ccccc34)n2)c(OC)cc1N(C)CCN(C)C | 1.58% and 2.37% | 3.2 | 1.11 | 1.36 | 0.38 | 0.44 | 0.32 | 0.41
COc1cc2nc(N3CCN(C(=O)C4CCCO4)CC3)nc(N)c2cc1OC (stereo not given) [Terazosin HCl] | 97.7% and 96.9% | 96.6 | 99.5 | 102 | 101 | 99.2 | 103 | 104
COc1c(C)c2c(c(O)c1C/C=C(\C)CCC(=O)OCCN1CCOCC1)C(=O)OC2 [Mycophenolate mofetil (CellCept)] | 50.6% and 48.7% | 45.1 | 45.4 | 43.6 | 9.99 | 2.92 | 13.5 | 12.2
Cc1ccc(/C=N/NC(=O)c2ccccc2Oc2ccccc2)o1 | 96.8% and 102% | 96.3 | 96.3 | 105 | 102 | 98.7 | 112 | 109
O=C(O)COc1ccc(Br)cc1C=C1SC(=S)N(Cc2cccnc2)C1=O [Skp2 inhibitor C1 (SKPin C1)] | 34.9% and 35.5% | 35.5 | 18.9 | 18.6 | 5.39 | 2.44 | 3.65 | 9.12
COc1cc(C(C)=O)ccc1O [Apocynin (Acetovanillone)] | 103% and 104% | 105 | 91.6 | 110 | 104 | 103 | 93 | 93.7
C[C@H]1[C@H](C)CC[C@]2(C(=O)O[C@@H]3O[C@H](CO[C@@H]4O[C@H](CO)[C@@H](O[C@@H]5O[C@H](C)[C@H](O)[C@@H](O)[C@H]5O)[C@H](O)[C@H]4O)[C@@H](O)[C@H](O)[C@H]3O)CC[C@]3(C)C(=CC[C@@H]4[C@@]5(C)C[C@@H](O)[C@H](O)[C@@](C)(CO)[C@@H]5CC[C@]43C)[C@H]12 [Asiaticoside] | 102% and 105% | 101 | 103 | 99.2 | 103 | 103 | 98.7 | 106
